{"source": "PubChem BioAssay AID651768", "about": "(National Center for Advancing Translational Sciences (NCATS), 2012)", "note": "Hit rate of the full screen: of about 360,000 compounds, about 1,700 (0.47%) were called active. Inconclusive results (about 2%) are left out. Calls follow the shape of the dose curve; as a rule, active = well fitted inhibition curve with a large enough effect; inconclusive = small, poorly fitted or top-dose-only effect; inactive = no such curve, though single readings can be large or run the other way. Shown is part of a subset that was picked to be rich in actives."}
{"target": "Bifunctional 3'-5' exonuclease/ATP-dependent helicase WRN (Homo sapiens) (UniProt Q14191)", "sequence (Q14191 whole entry, looked up)": "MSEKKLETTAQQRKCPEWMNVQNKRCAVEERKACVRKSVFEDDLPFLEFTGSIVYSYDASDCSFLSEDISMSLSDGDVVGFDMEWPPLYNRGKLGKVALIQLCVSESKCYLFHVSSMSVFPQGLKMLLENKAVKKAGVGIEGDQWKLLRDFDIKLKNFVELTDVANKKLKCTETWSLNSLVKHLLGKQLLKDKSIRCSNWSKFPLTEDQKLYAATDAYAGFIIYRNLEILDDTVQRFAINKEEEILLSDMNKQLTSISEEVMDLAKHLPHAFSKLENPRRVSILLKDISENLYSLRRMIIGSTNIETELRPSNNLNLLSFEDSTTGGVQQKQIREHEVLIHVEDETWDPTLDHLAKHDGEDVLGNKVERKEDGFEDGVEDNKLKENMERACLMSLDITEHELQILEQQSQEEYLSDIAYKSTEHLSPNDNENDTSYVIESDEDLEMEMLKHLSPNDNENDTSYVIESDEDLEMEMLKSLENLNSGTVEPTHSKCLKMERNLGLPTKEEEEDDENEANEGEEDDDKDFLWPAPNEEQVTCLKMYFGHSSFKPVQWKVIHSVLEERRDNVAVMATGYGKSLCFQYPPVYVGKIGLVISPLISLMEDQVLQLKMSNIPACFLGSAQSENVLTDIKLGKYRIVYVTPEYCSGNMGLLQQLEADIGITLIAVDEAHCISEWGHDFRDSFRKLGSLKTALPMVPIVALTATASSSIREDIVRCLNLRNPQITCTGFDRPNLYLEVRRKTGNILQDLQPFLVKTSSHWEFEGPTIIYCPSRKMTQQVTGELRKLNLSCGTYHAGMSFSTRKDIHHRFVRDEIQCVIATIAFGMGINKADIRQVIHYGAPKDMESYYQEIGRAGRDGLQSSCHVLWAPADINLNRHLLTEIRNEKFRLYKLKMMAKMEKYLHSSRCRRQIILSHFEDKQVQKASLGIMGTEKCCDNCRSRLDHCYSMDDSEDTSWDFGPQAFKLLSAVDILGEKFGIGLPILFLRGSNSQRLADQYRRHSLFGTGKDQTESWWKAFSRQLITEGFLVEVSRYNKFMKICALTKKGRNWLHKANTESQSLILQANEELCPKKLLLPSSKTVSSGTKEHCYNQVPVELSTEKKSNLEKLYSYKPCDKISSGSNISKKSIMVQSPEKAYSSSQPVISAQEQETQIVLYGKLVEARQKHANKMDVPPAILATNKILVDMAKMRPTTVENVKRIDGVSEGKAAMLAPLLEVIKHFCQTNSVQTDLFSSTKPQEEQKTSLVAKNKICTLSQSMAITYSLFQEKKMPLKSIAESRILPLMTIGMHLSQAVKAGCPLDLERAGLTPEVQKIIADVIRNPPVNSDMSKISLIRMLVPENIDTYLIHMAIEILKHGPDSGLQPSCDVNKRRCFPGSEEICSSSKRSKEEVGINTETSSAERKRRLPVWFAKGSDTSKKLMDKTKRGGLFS", "assay": "qHTS for Inhibitors of WRN Helicase; also: nearly all actives have a fitted effect of over 55% in size; also: potency is read from the fitted curve at half-maximal effect; as to activity change, negative = inhibition: % is scaled to controls: 0 for no effect and ±100 for the full control effect", "details": "WRN helicase unwinding, fluorescent forked duplex, kinetic; series mostly up to 114 µM; activity change, negative = inhibition: at the top concentration", "procedure,_shortened": "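Kinetic fluorescence helicase assay: unwinding of a quenched forked DNA duplex (100 nM final) with 2 mM ATP final raises red fluorescence (525/598 nm). Compounds sat 15 min at room temperature with 20 nM WRN beforehand.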"}
{"compound": "COC(=O)[C@@]12C[C@@H](CC(=O)NCCCCc3ccccc3)C(=O)N(Cc3ccccc3)C1=CCC(C)(C)C2", "activity change, negative = inhibition": "-4.01% (inactive)"}
{"compound": "O=C(c1ccc(Cl)c(S(=O)(=O)N2CCCCCC2)c1)N1CCN(c2ccc(O)cc2)CC1", "activity change, negative = inhibition": "1.3% (inactive)"}
{"compound": "COc1ccc(CN2CCC(C)(Oc3cccc(F)c3)C2)c2ccccc12", "note": "(configuration not stated)", "activity change, negative = inhibition": "18.3% (inactive)"}
{"compound": "Cn1ccc(=Nc2ccc(NC(=O)c3ccc(N=c4ccn(C)c5ccc([N+](=O)[O-])cc45)cc3)cc2)cc1", "Potency": "39.8 µM (active)"}
{"compound": "Cc1cc(C)c(S(=O)(=O)c2ccccc2)c(OC(=O)c2c(F)cccc2Cl)n1", "activity change, negative = inhibition": "-13.3% (inactive)"}
{"compound": "COc1cccc(-c2nnc(NC(=O)c3ccc(S(=O)(=O)N(CC(C)C)CC(C)C)cc3)o2)c1", "activity change, negative = inhibition": "-8.88% [at 57.1 µM] (inactive)"}
{"compound": "COc1cccc(CNC(=O)[C@@H]2CCCN2C(=O)[C@@H]2CCCN2C(=O)c2ccccc2)c1", "activity change, negative = inhibition": "-0.0408% (inactive)"}
{"compound": "O=c1nc2s/c(=C\\c3ccco3)c(=O)n2nc1Cc1ccccc1", "Potency": "35.5 µM (active)"}
{"compound": "COc1ccc(OC(C)C(=O)Nc2cccnc2)cc1", "note": "(configuration not stated)", "activity change, negative = inhibition": "2.46% (inactive)"}
{"compound": "FC(F)(F)C1CCCN(c2nsc3ccccc23)C1", "note": "(configuration not stated)", "Potency": "22.4 µM (active)"}
{"compound": "Cn1sc(=O)c2cc(S(=O)(=O)NC3CC3)ccc21", "Potency": "44.7 µM (active)"}
{"compound": "CCOC(=O)N1CCN(C(=O)c2ccc(CN(c3ccc(C)c(C)c3)S(C)(=O)=O)cc2)CC1", "activity change, negative = inhibition": "2.1% (inactive)"}
{"compound": "COCCN1C(=O)c2oc3c(C)cc(C)cc3c(=O)c2C1c1cccc(O)c1", "note": "(configuration not stated)", "activity change, negative = inhibition": "-6.21% (inactive)"}
{"compound": "Cc1[nH]c2ccccc2c1C(=O)c1cc([C@H](NC(=O)OC(C)(C)C)C(C)C)sc1N", "activity change, negative = inhibition": "-13.8% (inactive)"}
{"compound": "COc1cc(OC)c(NC(=O)C2CCCN2C(=O)OCc2ccccc2)cc1Cl", "note": "(configuration not stated)", "activity change, negative = inhibition": "-0.432% [at 57.1 µM] (inactive)"}
{"compound": "O=C(COC(=O)CCCN1C(=O)c2cccc3cccc(c23)C1=O)NC1CCS(=O)(=O)C1", "note": "(configuration not stated)", "activity change, negative = inhibition": "7.47% (inactive)"}
{"compound": "O=C(CCCN1C(=O)c2cccc3cccc(c23)C1=O)N1CCN(Cc2ccc3c(c2)OCO3)CC1", "activity change, negative = inhibition": "4.65% (inactive)"}
{"compound": "CCOC(=O)c1[nH]c2ccc(OC)cc2c1NC(=O)N1CCOCC1", "activity change, negative = inhibition": "-19.4% (inactive)"}
{"compound": "Cc1c(CC(=O)N2CCN(C(=O)C3COc4ccccc4O3)CC2)c(=O)oc2c(O)c(O)ccc12", "note": "(configuration not stated)", "Potency": "10 µM (active)"}
{"compound": "COc1ccc(Cn2c(=O)sc3ccccc32)cc1OC", "activity change, negative = inhibition": "1.12% (inactive)"}
{"compound": "Cc1ccccc1NC(=O)Cn1c(=O)n(CC2CCCO2)c(=O)c2ccccc21", "note": "(configuration not stated)", "activity change, negative = inhibition": "1.69% (inactive)"}
{"compound": "COc1ccc(C(CNC(=O)COc2ccc([N+](=O)[O-])cc2)N2CCCCC2)cc1", "note": "(configuration not stated)", "activity change, negative = inhibition": "-1.35% (inactive)"}
{"compound": "O=C(CSC(=S)N1CCCCC1)c1c(F)cccc1F", "activity change, negative = inhibition": "8.5% (inactive)"}
{"compound": "O=C(Nc1nnc(SCc2ccccc2Cl)s1)c1cccc([N+](=O)[O-])c1", "activity change, negative = inhibition": "-22% (inactive)"}
{"compound": "CS/C(=C\\[N+](=O)[O-])Nc1ccc(C)cc1", "activity change, negative = inhibition": "-4.16% (inactive)"}
{"compound": "O=c1/c(=C/c2ccc(CNS(=O)(=O)c3ccccc3)o2)sc2n1CCN=2", "activity change, negative = inhibition": "-17.2% [at 57.1 µM] (inactive)"}
{"compound": "O=C(c1ncn2c1c(=O)[nH]c1ccccc12)N1CCc2ccccc2C1", "activity change, negative = inhibition": "2.79% (inactive)"}
{"compound": "COC(=O)c1ccc(NCc2cc(O)ccc2O)cc1", "Potency": "79.4 µM (active)"}
{"compound": "COc1ccc(C(C)=O)cc1COC(=O)Cn1cnc2ccccc2c1=O", "activity change, negative = inhibition": "-5.02% (inactive)"}
{"compound": "CC(C)CCN1C(=O)c2ccc(C(=O)Nc3cccc(S(N)(=O)=O)c3)cc2C1=O", "activity change, negative = inhibition": "-16.1% (inactive)"}
{"compound": "COc1ccc(/C=C2/C(=O)N(c3ccccc3)N=C2C)c(OC)c1", "activity change, negative = inhibition": "-30.6% [at 11.6 µM] (inactive)"}
{"compound": "CCCCn1c(N)c(N(CCOC)C(=O)c2sc3ccccc3c2Cl)c(=O)[nH]c1=O", "activity change, negative = inhibition": "-13.4% (inactive)"}
{"compound": "O=C(COC(=O)c1cnccn1)Nc1ccc(Cl)cc1C(F)(F)F", "activity change, negative = inhibition": "-3.76% (inactive)"}
{"compound": "CCCCOCCCNC(=O)C[C@@H]1C[C@@]2(C(=O)OCC)CCCC=C2N(CCC2=CCCCC2)C1=O", "activity change, negative = inhibition": "-5.97% (inactive)"}
{"compound": "S=c1[nH]nc(-c2ccco2)n1/N=C/c1ccc(Br)s1", "activity change, negative = inhibition": "-15.2% (inactive)"}
{"compound": "OC(c1ccccc1)(c1ccccc1)C1CCN(CCCOc2ccccc2)CC1", "activity change, negative = inhibition": "-2.24% (inactive)"}
{"compound": "COc1ccc(NC(=O)COc2ccc(C(=O)OCC(=O)N(C)C3CCS(=O)(=O)C3)cc2OC)cc1", "note": "(configuration not stated)", "activity change, negative = inhibition": "-1.43% (inactive)"}
{"compound": "COc1ccc(Br)cc1/C=N/Nc1ccc(S(=O)(=O)Nc2ccccc2C(=O)O)cc1[N+](=O)[O-]", "Potency": "39.8 µM (active)"}
{"compound": "COc1ccccc1Cc1c(-c2ccc(Cl)cc2)nc2c3ccccc3ccn12", "activity change, negative = inhibition": "0.986% (inactive)"}
{"compound": "O=C(NCc1ccncc1)C(=O)NCC1OCCN1S(=O)(=O)c1ccc(Br)cc1", "note": "(configuration not stated)", "activity change, negative = inhibition": "-13.3% (inactive)"}
{"compound": "CN(C)c1ccc(CSc2ccccc2)cc1", "activity change, negative = inhibition": "-2.78% (inactive)"}
{"compound": "O=C(c1ccccc1)c1ccc(OC(=O)N2CCCC2)cc1", "activity change, negative = inhibition": "1.88% (inactive)"}
{"compound": "O=C(CC[C@H]1O[C@@H](n2ccc(=O)[nH]c2=O)[C@H](O)[C@@H]1O)N[C@H](Cc1ccccc1)C(=O)NCCCN1CCCC1=O", "activity change, negative = inhibition": "-15% (inactive)"}
{"compound": "COc1cccc(/C=N/NC(=O)c2[nH]nc3c2CCc2ccccc2-3)c1O", "Potency": "25.1 µM (active)"}
{"compound": "CCOC(=O)COc1cc(OCC(=O)OCC)c2c(=O)cc(-c3ccccc3)oc2c1", "activity change, negative = inhibition": "1.62% (inactive)"}
{"compound": "Cc1nnsc1S(=O)(=O)Cc1ccccc1Cl", "activity change, negative = inhibition": "6.13% (inactive)"}
{"compound": "O=C(CCS(=O)(=O)c1ccc(Br)cc1)NCCc1ccc(Cl)cc1", "activity change, negative = inhibition": "-8.96% [at 11.6 µM] (inactive)"}
